{"source": "PubChem BioAssay (NCI)", "note": "About 79,000 compounds went through this panel and 15% of them were active in at least one assay; those are over-represented in the sample as a whole. A number with no mark means an inactive call. Activity calls are given as the source filed them. No stated cut-off is given here; in the data, active means growth inhibition above about 70%; inactive means the rest."}
{"test": "NCI Yeast Anticancer Drug Screen. Data for the cln2 rad14 strain (AID 165);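 further: 0% = growth equal to vehicle treated cultures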", "settings": "S. cerevisiae cln2 rad14 strain, at 50.0 µM (retest, dose inferred, filed as 5.0), hits give high values", "procedure,_shortened": "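Growth of compound-exposed yeast (cln2 rad14 genotype) measured and expressed as inhibition relative to vehicle.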"}
{"smiles": "Clc1ccc(-c2nc3ccc(Cl)cc3[nH]2)cc1", "growth inhibition": "92% (active)"}
{"smiles": "O=C1c2ccccc2NC(=O)C2C1C(c1ccccc1)CC2(O)c1ccccc1", "note": "(stereo unspecified)", "growth inhibition": "51%"}
{"smiles": "COc1ccc(CC2C(=O)NC(C)C(=O)N(C)C3Cc4ccc(cc4)Oc4cc(ccc4O)CC(C(=O)NC(C)C(=O)NC(C)C(=O)N2C)N(C)C3=O)cc1", "note": "(stereo unspecified)", "growth inhibition": "72% (active)"}
{"smiles": "O=C1c2cccnc2-c2nccc3c2c1nc1cc(Br)ccc13", "growth inhibition": "97% (active)"}
{"smiles": "CCN(C(=O)O)c1ccc(/C=C/c2ccnc3ccccc23)cc1", "growth inhibition": "91% (active)"}
{"smiles": "O=C(/C=C/c1cccc(Cl)c1)c1ccccc1", "growth inhibition": "52%"}
{"smiles": "O.O.O=C(O)C(O)C(O)C(OC1OC(CO)C(O)C(O)C1O)C(O)CO.O=C(O)C(O)C(O)C(OC1OC(CO)C(O)C(O)C1O)C(O)CO.[NH-]C1CCCCC1[NH-].[Pt+2]", "note": "(stereo unspecified)", "growth inhibition": "12%"}
{"smiles": "O=C(N=c1sc2ccccc2s1)N=c1sc2ccccc2s1", "growth inhibition": "6%"}
{"smiles": "Cc1ccsc1/C=N/Nc1ccc2ccccc2n1", "growth inhibition": "91% (active)"}
{"smiles": "CC(C)(C)C1=NC(=S)SC2=NC(=O)C3(NN21)c1ccccc1-c1ccccc13", "growth inhibition": "45%"}
{"smiles": "COC(=O)c1ccc(OC)cc1", "growth inhibition": "-7%"}
{"smiles": "Cc1ccc(/C=C2\\CN(C)CC3=C2NC(=S)NC3c2ccc(C)cc2)cc1", "note": "(stereo unspecified)", "growth inhibition": "33%"}
{"smiles": "O=C1NC(=O)/C(=C/C=C/c2ccccc2)S1", "growth inhibition": "63%"}
{"smiles": "Nc1ccc(Cc2ccc(N)cc2[N+](=O)[O-])c([N+](=O)[O-])c1", "growth inhibition": "31%"}
{"smiles": "COc1ccccc1/C=C\\C(=O)c1ccccc1", "growth inhibition": "57%"}
{"smiles": "NNC(=S)NN/C=C(\\C=Nc1ccccc1)[N+](=O)[O-]", "growth inhibition": "57%"}
